In PubChem BioAssay AID1347156 (National Center for Advancing Translational Sciences (NCATS), 2019):
Results filed as inconclusive are left out. Active and inactive are the calls of the source. Calls follow the shape of the dose curve; as a rule, active = well fitted cell-killing curve with a large enough effect; inconclusive = small, poorly fitted or top-dose-only effect; inactive = flat fitted curve, though single readings scatter.

assay: DAPI mCherry counterscreen qHTS for Zika virus inhibitors; conditions: Vero cells, DAPI nuclear count cytotoxicity, imaging 48-72 h, infected with Zika reporter virus, MOI 1; series mostly up to 32.6 µM; also: nearly all actives have a fitted effect of over 55% in size
Outline: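 Imaging read-out after fixation and Hoechst nuclear staining: percent infection from mCherry-positive cells (above 3 SD of negative controls) and nuclear counts. Setup: Vero cells pre-plated overnight, compound added, infected with ZIKV-mCherry (MOI 1), 48-72 hrs, 37 degrees C.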
Potency is read from the fitted curve at half-maximal effect.

Structure (SMILES)	Potency
Nc1c(S(=O)(=O)O)cc(Nc2ccc(Nc3nc(Cl)nc(Nc4ccc(S(=O)(=O)O)cc4)n3)c(S(=O)(=O)O)c2)c2c1C(=O)c1ccccc1C2=O	inactive
CO[C@H]1C[C@@H](O[C@@H]2/C(C)=C/C[C@@H]3C[C@@H](C[C@]4(CC[C@H](C)[C@@H](C5CCCCC5)O4)O3)OC(=O)[C@@H]3C=C(C)/C(=N/O)[C@H]4OC/C(=C\C=C\[C@@H]2C)[C@]43O)O[C@@H](C)[C@H]1O	11.2 µM (active)
CCN(Cc1cccc(S(=O)(=O)O)c1)c1ccc(C(=C2C=CC(=[N+](CC)Cc3cccc(S(=O)(=O)O)c3)C=C2)c2ccc(O)cc2S(=O)(=O)O)cc1	inactive
COc1cc(Nc2nc3ccccc3nc2NS(=O)(=O)c2cccc(NC(=O)c3ccc(C)c(OC)c3)c2)cc(OC)c1	4.47 µM (active)
CCOC(=O)c1ccc(N2C(=O)c3n[nH]c(-c4cccs4)c3C2c2ccc(Cl)cc2Cl)cc1 (centres undefined)	11.2 µM (active)
NC(=O)c1ccc2nc(-c3ccc(Oc4ccc(Cl)cc4)cc3)[nH]c2c1	31.6 µM (active)
Oc1c(Cl)cc(Cl)cc1Sc1cc(Cl)cc(Cl)c1O	inactive
O=C(O)Cc1cccc(OCCCN(Cc2cccc(C(F)(F)F)c2Cl)CC(c2ccccc2)c2ccccc2)c1	15.8 µM (active)
Cc1cc(N2CCOCC2)cc2[nH]c(-c3c(NC[C@@H](O)c4cccc(Cl)c4)cc[nH]c3=O)nc12	12.6 µM (active)
O=C(COc1ccccc1C(=O)OCC(=O)Nc1cccc2ccccc12)Nc1ccc(Br)cc1	inactive
CC1(COc2ccc(CC3SC(=O)NC3=O)cc2)CCCCC1 (centres undefined)	31.6 µM (active)
O=C(O)COc1ccc(-c2nccc3c2C(=O)N(Cc2cccc(C(F)(F)F)c2)CC(COc2ccc4cnccc4c2)O3)cc1 (centres undefined)	inactive
Cc1cccc(C(=O)Nc2ccc(C(=O)OCc3cc(=O)n4nc(C5CC5)sc4n3)cc2)c1	15.8 µM (active)
O=C(O)c1c(Br)c(Br)c(Br)c(Br)c1C1c2ccc(O)cc2Oc2cc(O)ccc21	20 µM (active)
O=C(Nc1cccc(C(=O)OCc2cc(=O)n3nc(C4CC4)sc3n2)c1)c1cccc(F)c1	inactive
CC1CCC(C(=O)N(c2cc(C#CC(C)(C)C)sc2C(=O)O)C2CCC(O)CC2)CC1 (centres undefined)	25.1 µM (active)
COc1cc(/C=C(\C#N)C(=O)Nc2nnc(C(F)(F)F)s2)ccc1OCc1ccc(C(F)(F)F)cc1C(F)(F)F	7.08 µM (active)

Structure (SMILES)	Potency
CC(C)c1cc(C(C)C)c(CC(=O)NS(=O)(=O)Oc2c(C(C)C)cccc2C(C)C)c(C(C)C)c1	10 µM (active)
Cc1oc2c(cc(NS(=O)(=O)c3ccc(Br)cc3)c3ccccc32)c1C(=O)OCc1ccccc1	inactive
Cc1ccc(-n2[nH]c(C)c(N=Nc3cccc(-c4cccc(C(=O)O)c4)c3O)c2=O)cc1C	14.1 µM (active)
O=S(=O)(O)c1ccc2c(N=Nc3ccc(S(=O)(=O)O)c4ccccc34)c(O)c(S(=O)(=O)O)cc2c1	inactive
O=C(O)COc1ccccc1C1Nc2ccccc2-c2nnc(SCc3ccc(Cl)cc3)nc2O1 (centres undefined)	inactive
Cc1c(C)n(Cc2ccc(-c3ccccc3C(=O)O)cc2)c2ccc(C(=O)N[C@@H](C)c3ccc([N+](=O)[O-])cc3)cc12	35.5 µM (active)
O=C(NCc1ccccc1Cl)c1ccc2c(O)c(S(=O)(=O)c3ccccc3)c(=O)[nH]c2c1	inactive
O=C(O)C1(Cc2cccc(Nc3nccs3)n2)CCC(Oc2cccc(Cl)c2F)CC1 (centres undefined)	17.8 µM (active)
N#C/C(=C\c1ccc(-c2ccc(Cl)c(C(=O)O)c2)o1)c1nc2ccccc2[nH]1	inactive
COc1cc(Nc2nc3ccccc3nc2NS(=O)(=O)c2ccc(NC(=O)c3ccc(C)c(OC)c3)cc2)cc(OC)c1	4.47 µM (active)
CC(C)c1ccc2c(c1)c(SC(C)(C)C)c(CC(C)(C)C(=O)O)n2Cc1ccc(Cl)cc1	11.2 µM (active)
N#Cc1ccc(N2N=C3c4ccc(C(=O)O)cc4CC[C@@H]3[C@@H]2C2CCCC2)cc1Cl	4.47 µM (active)
C/C(=C\c1ccc(C(=O)O)cc1)c1ccc2c(c1)C(C)(C)CCC2(C)C	20 µM (active)
O=C1NC(=O)c2cc(Nc3ccccc3)c(Nc3ccccc3)cc21	31.6 µM (active)
COc1ccc(S(=O)(=O)Nc2cc(-c3c(O)ccc4ccccc34)c(O)c3ccccc23)cc1	10 µM (active)
Cc1nc(N=Nc2ccc(S(=O)(=O)O)cc2S(=O)(=O)O)c(COP(=O)(O)O)c(C=O)c1O	inactive
CC1(C)CCC(CN2CCN(c3ccc(C(=O)NS(=O)(=O)c4ccc(NCC5CCOCC5)c([N+](=O)[O-])c4)c(Oc4cnc5[nH]ccc5c4)c3)CC2)=C(c2ccc(Cl)cc2)C1	5.62 µM (active)
